TrxR1 inh: rat TrxR1 inhibition; O89049; recombinant rTrxR1, NADPH fluorescence consumption, selenite substrate; Potency, µM (top dose mostly 114 µM), for inactives: at the top dose activity change, negative = inhibition, actives largely listed as inhibitors; actives 1% (n = 390,000); AID 588453; also: % is scaled to controls: 0 for no effect and ±100 for the full control effect; nearly all actives have a fitted effect of over 65% in size
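Rat TrxR1 (90 nM in the dispensed reagent) was pre-reduced with 400 uM NADPH for 5 min at room temperature, then incubated with compound for 15 min. After 400 uM selenite was added, NADPH fluorescence (Ex 340/Em 450 nm) was followed for 8 min.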
A549 viability: counter-screen for Nrf2 inhibitors: cytotoxicity in A549 cells; A549 ARE-Fluc cells, CellTiter-Fluor viability, 18-24 h; Potency, µM (highest dose often 46 µM), without a hit: top-dose activity change, negative = cytotoxicity, most hits filed as inhibitors; actives 0.16% (n = 390,000); AID 504648; also: % is scaled to controls: 0 for no effect and ±100 for the full control effect
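Cytotoxicity counterscreen: CellTiter-Fluor fluorescence was measured in A549 ARE_Fluc cells after 18-24 h of compound exposure in a concentration series. The subsequent BugLite luminescent read reports ARE-luciferase activity.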
TrxR1 substrate: rat thioredoxin reductase 1 substrate activity; O89049; purified TrxR1 substrate turnover, NADPH consumption readout; Potency, µM (series often up to 114 µM), for inactives: at the top dose activity change, negative = substrate turnover; actives 0.01% (n = 390,000); also: % is scaled to controls: 0 for no effect and ±100 for the full control effect; nearly all actives have a fitted effect of over 50% in size
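Rat TrxR1, dispensed at 90 nM, was prereduced with 400 uM NADPH (final) for 5 min at ~22 deg C, then incubated with compound 15 min before 400 uM selenite. A first-read NADPH fluorescence drop versus no-compound background flagged substrates.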
Nrf2 block: blocks Nrf2 signaling; AID 504444; actives 2.1% (n = 360,000); Potency, µM (top dose mostly 46 µM), for inactives: at the highest dose activity change, negative = inhibition, usual class: inhibitors; A549 ARE-Fluc reporter, luciferase luminescence, 18-24 h; also: % is scaled to controls: 0 for no effect and ±100 for the full control effect; nearly all actives have a fitted effect of over 60% in size
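A549 ARE_Fluc cells (5000/well, 5% FBS OPTI-MEM) pre-incubated 2 h, then treated with compounds 18-24 h at 37C/5% CO2 in concentration-response. CellTiter-Fluor viability read first; BugLite luciferase luminescence after 15 min at room temperature gives Nrf2 activity.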
Nrf2 activator: Nrf2 pathway activation; AREc32 ARE-luciferase reporter (MCF7-derived line), luminescence, 24 h; Potency, µM (highest dose often 46.1 µM), without a hit: at the top dose activation, usual class: activators; actives 0.31% (n = 410,000); AID 624171; also: % of control where 0% means no effect; nearly all actives have a fitted effect of over 65% in size
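ARE activation measured as luciferase luminescence (Steady-Glo, 30 min RT) in AREc32_Fluc cells after 24 hr compound exposure at 37 deg C, 5% CO2; cells seeded overnight at 1000/well in OPTI-MEM, 5% FBS.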
GALK inh: inhibitors of human galactokinase | Potency, µM (doses to about 57.5 µM), for inactives: at the highest dose activity change, negative = inhibition, hits mostly inhibitors | Purified GALK, Kinase-Glo residual ATP luminescence | P51570 | actives 0.007% (n = 270,000); also: % is scaled to controls: 0 for no effect and ±100 for the full control effect
Target sequence (P51570 whole entry, looked up): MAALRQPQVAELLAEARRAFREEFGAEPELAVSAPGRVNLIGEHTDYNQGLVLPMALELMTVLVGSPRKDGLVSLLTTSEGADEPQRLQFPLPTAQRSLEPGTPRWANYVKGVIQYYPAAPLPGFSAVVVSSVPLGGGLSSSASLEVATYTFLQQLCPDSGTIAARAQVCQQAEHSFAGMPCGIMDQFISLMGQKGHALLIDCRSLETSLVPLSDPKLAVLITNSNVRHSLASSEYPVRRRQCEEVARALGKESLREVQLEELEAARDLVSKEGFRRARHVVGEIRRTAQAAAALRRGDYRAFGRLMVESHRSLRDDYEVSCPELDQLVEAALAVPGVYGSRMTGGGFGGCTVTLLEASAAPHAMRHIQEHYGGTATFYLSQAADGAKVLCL
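The enzyme phosphorylates galactose (100 uM) using ATP (35 uM); inhibition is detected as higher residual ATP, quantified by bioluminescence after 1 h reaction at room temperature, pH 8.0.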
* hit, by the source's call; ! = not active in a repeat; [ ] = dose if it differs, or a comment. Hits are enriched below; roughly 3% of the tested compounds scored in any of these assays. Calls follow the shape of the dose curve; as a rule, active = well fitted curve in the direction sought with a large enough effect; inconclusive = small, poorly fitted or top-dose-only effect, or another doubt; inactive = no such curve, though single readings can be large; an effect the other way counts as inactive or inconclusive. Potency is read from the fitted curve at half-maximal effect.

Screening CCN1C(=O)[C@H]2[C@@H](c3ccc(-c4ccc(OC)cc4)c(OC)c3)N[C@@](C)(C(=O)OC)[C@H]2C1=O returned TrxR1 inh -3%, A549 viability -7%, TrxR1 substrate 27%, Nrf2 block -10% and Nrf2 activator 2%.
`CCN1C(=O)c2cccc3c(S(=O)(=O)N(C(C)=O)c4ccc(OC(C)=O)cc4)ccc1c23` gave TrxR1 inh 53%, A549 viability -16%, TrxR1 substrate 84%, Nrf2 block 26µM* and Nrf2 activator 29%.
For Cc1cc2oc(=O)cc(CSc3nnc(C)n3N)c2cc1C(C)C the results were TrxR1 inh 8%[57.1 µM], A549 viability 23%, TrxR1 substrate 6%[57.1 µM], Nrf2 activator 0% and GALK inh -1%.
`COc1ccc(C(=O)Oc2cc(N)n(S(=O)(=O)c3ccccc3)n2)cc1` gave TrxR1 inh 7%, A549 viability -4%, TrxR1 substrate 4%, Nrf2 block inconclusive, Nrf2 activator 0% and GALK inh 6%.
For CN(C)c1cc[n+](CC(=O)c2ccc(Br)cc2)cc1 the results were TrxR1 inh 17%[57.1 µM], A549 viability inconclusive, TrxR1 substrate 4%[57.1 µM], Nrf2 block inconclusive, Nrf2 activator 0% and GALK inh 0%.
Screening CC(=O)c1sc(N/N=C2\CC3CC2C(C)C3(C)C)nc1C (configuration not stated) returned TrxR1 inh 11µM*, A549 viability -4%, TrxR1 substrate -6%, Nrf2 block inconclusive, Nrf2 activator 5% and GALK inh -2%.
For CN(C)S(=O)(=O)c1cccc(NC(=O)CCc2nc3sc4c(c3c(=O)[nH]2)CCCC4)c1 the results were TrxR1 inh 23%, A549 viability -16%, TrxR1 substrate 4%, Nrf2 block 16µM* and Nrf2 activator 2%.
`COc1ccccc1C(=O)N1CCN(Cc2ccc3c(c2)OCO3)CC1` gave TrxR1 inh -16%, A549 viability 1%, TrxR1 substrate 2%, Nrf2 block 21%, Nrf2 activator -1% and GALK inh 0%.
Cc1cc2c(s1)c1cnn(Cc3ccc(F)c(C)c3)c(=O)c1n2C was read as A549 viability 0% and Nrf2 block 8%.
For COc1cc(/C=C2/C(=O)c3cccc([N+](=O)[O-])c3C2=O)c(Br)cc1O the results were TrxR1 inh 28µM*, A549 viability -9%, TrxR1 substrate -16%, Nrf2 block -1%, Nrf2 activator 8% and GALK inh -3%.
`Cc1cc(Nc2ccc(Cl)cc2)nc(NCc2ccccc2)n1` gave TrxR1 inh -3%, A549 viability inconclusive, TrxR1 substrate 9%, Nrf2 block 16µM*, Nrf2 activator 2%[9.22 µM] and GALK inh 2%.
Screening CCOC(=O)c1cccc(NC(=O)Cn2c(=O)nc(-c3ccccc3)c3ccccc32)c1 returned TrxR1 inh 8%[57.1 µM], A549 viability -6%, TrxR1 substrate 1%[57.1 µM] and Nrf2 activator 0%.
`C=Cc1ccc(Cn2c(C(=O)O)c(CNCc3cccs3)c3ccc(C)cc32)cc1` gave TrxR1 inh 9%, A549 viability 15µM*, TrxR1 substrate -1%, Nrf2 block -27% and Nrf2 activator 0%.
Screening Cc1cc(C)cc(CSCC(=O)N/N=C/c2ccc(OCC(=O)NCc3ccco3)cc2)c1 returned TrxR1 inh 5%, A549 viability -15%, TrxR1 substrate 4%, Nrf2 block 15µM*, Nrf2 activator 4% and GALK inh -1%.
Screening COc1ccc(C2C(C#N)=C(N)Oc3cc(O)ccc32)cc1C (configuration not stated) returned TrxR1 inh 16µM*, A549 viability 2%, TrxR1 substrate -1%, Nrf2 block 5%, Nrf2 activator 0% and GALK inh -2%.
COCCOC(=O)N1CCN(/[N+]([O-])=N/Oc2ccc([N+](=O)[O-])cc2[N+](=O)[O-])CC1 was read as TrxR1 inh 8.9µM* and TrxR1 substrate -5%[0.457 µM].
For N#CC(C#N)=Cc1ccc(OC(=O)c2ccccn2)cc1 the results were TrxR1 inh 13µM*, A549 viability 4%, TrxR1 substrate 0%[57.1 µM], Nrf2 block inconclusive, Nrf2 activator 2% and GALK inh 1%.
For COc1cc(F)c(S(=O)(=O)N2CCCN(S(=O)(=O)c3ccc4c(c3)OCCO4)CC2)c(F)c1 the results were A549 viability -18% and Nrf2 block inconclusive.
For CCc1ccccc1NC(=O)Cc1ccc(-n2c(C)nc3cccnc32)cc1 the results were TrxR1 inh 1%, A549 viability 4%, TrxR1 substrate 1%, Nrf2 block 12% and Nrf2 activator 0%.
For CCC1CN(C(=O)Nc2cccc(OC)c2)c2ccccc2O1 (configuration not stated) the results were TrxR1 inh 6%, A549 viability inconclusive, TrxR1 substrate 7%[11.4 µM], Nrf2 block inconclusive and Nrf2 activator 3%.
`COc1cc(OC)c2ccc(=O)oc2c1C(CCN1CCOCC1)c1ccc2c(c1)OCO2` (configuration not stated) gave TrxR1 inh 13%, A549 viability inconclusive, TrxR1 substrate 3%, Nrf2 block 12% and Nrf2 activator 4%.
`Nc1nc2ccc([N+](=O)[O-])cc2[nH]1` gave TrxR1 inh 5%[2.29 µM], A549 viability -14%, TrxR1 substrate -6%[57.1 µM], Nrf2 block -4%, Nrf2 activator 0% and GALK inh -1%.
`O=C(Nc1cccnc1)c1ccc(Cl)c(S(=O)(=O)N2CCCCCC2)c1` gave TrxR1 inh 16%, A549 viability -5%[1.84 µM], TrxR1 substrate 4%, Nrf2 block 15µM*, Nrf2 activator 2% and GALK inh -3%.
Screening CCOC(=O)N1CCN(S(=O)(=O)c2ccc(C(=O)NNc3nc4cc(C)cc(C)c4s3)cc2)CC1 returned TrxR1 inh 23%[57.1 µM], A549 viability inconclusive, TrxR1 substrate 8%[57.1 µM], Nrf2 block 3.7µM* and Nrf2 activator 0%.
For COc1cc(OC)c(NC(=O)c2csc(C)c2)cc1Cl the results were TrxR1 inh 18%, A549 viability -3%, TrxR1 substrate -2%, Nrf2 block 21%, Nrf2 activator 13µM* and GALK inh 3%.
Cc1ccc([C@@H]2C3COCC=C3C(C#N)=C(N)C2(C#N)C#N)o1 (some centres not stated) was read as TrxR1 inh 7.9µM*, A549 viability -1%, TrxR1 substrate 19%, Nrf2 activator 3% and GALK inh 8%.
